Laboratory results taken from PMC11006913.

Columns and labels:
Experiment in all cases: PBM; 200 nM protein, PBS
Details in all cases: dsDNA, one strand shown
HOXA2 [1] = target: HOXA2 (Homo sapiens, UniProt O43364 129-215, R185T)
HOXA2 [2] = target: HOXA2 (Homo sapiens, UniProt O43364 129-215, R185K)
HOXA2 [3] = target: HOXA2 (Homo sapiens, UniProt O43364 129-215, Y150S)
HOXA2 [4] = target: HOXA2 (Homo sapiens, UniProt O43364 129-215)
VAX1 [5] = target: VAX1 (Homo sapiens, UniProt Q5SQQ9 86-172)
Sequence of VAX1 (Homo sapiens, UniProt Q5SQQ9 86-172) (Q5SQQ9 86-172): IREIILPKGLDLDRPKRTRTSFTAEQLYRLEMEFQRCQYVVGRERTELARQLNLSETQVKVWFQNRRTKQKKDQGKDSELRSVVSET

VAX1 [6] = target: VAX1 (Homo sapiens, UniProt Q5SQQ9 86-172, T142I)
Sequence of VAX1 (Homo sapiens, UniProt Q5SQQ9 86-172, T142I) (Q5SQQ9 86-172 T142I): as the sequence (Q5SQQ9 86-172) above, with T57I counted along it

VAX1 [7] = target: VAX1 (Homo sapiens, UniProt Q5SQQ9 86-172, K157R)
Sequence of VAX1 (Homo sapiens, UniProt Q5SQQ9 86-172, K157R) (Q5SQQ9 86-172 K157R): as the sequence (Q5SQQ9 86-172) above, with K72R counted along it

CRX = CRX (Homo sapiens, UniProt O43186 26-111, R41L)
Sequence of CRX (O43186 26-111 R41L): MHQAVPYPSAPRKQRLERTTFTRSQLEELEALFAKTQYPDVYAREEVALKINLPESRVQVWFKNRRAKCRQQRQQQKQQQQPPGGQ

ALX1 = ALX1 (Homo sapiens, UniProt Q15699 118-204, L144R)
Sequence of ALX1 (Q15699 118-204 L144R): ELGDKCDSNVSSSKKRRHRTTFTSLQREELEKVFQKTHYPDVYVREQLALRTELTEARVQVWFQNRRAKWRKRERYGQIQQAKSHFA

Sequence of HOXA2 (Homo sapiens, UniProt O43364 129-215, R185T) (O43364 129-215 R185T): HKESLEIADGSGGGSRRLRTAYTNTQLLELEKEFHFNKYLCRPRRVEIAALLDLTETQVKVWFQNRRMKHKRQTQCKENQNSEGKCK
Sequence of HOXA2 (Homo sapiens, UniProt O43364 129-215, Y150S) (O43364 129-215 Y150S): as the sequence (O43364 129-215 R185T) above, with Y22S, T57R counted along it
Sequence of HOXA2 (Homo sapiens, UniProt O43364 129-215, R185K) (O43364 129-215 R185K): as the sequence (O43364 129-215 R185T) above, with T57K counted along it
Sequence of HOXA2 (Homo sapiens, UniProt O43364 129-215) (O43364 129-215): as the sequence (O43364 129-215 R185T) above, with T57R counted along it

## CCCCCACC
HOXA2 [1]
  binding signal: 6.87 upbm affinity estimate (log intensity, higher = more binding, comparable within an allelic series)
HOXA2 [2]
  binding signal: 9.85 upbm affinity estimate (log intensity, higher = more binding, comparable within an allelic series)
HOXA2 [3]
  binding signal: 10.3 upbm affinity estimate (log intensity, higher = more binding, comparable within an allelic series)
HOXA2 [4]
  binding signal: 6.86 upbm affinity estimate (log intensity, higher = more binding, comparable within an allelic series)

## AGTTAACG
HOXA2 [1]
  binding signal: 9.97 upbm affinity estimate (log intensity, higher = more binding, comparable within an allelic series)
HOXA2 [2]
  binding signal: 12.2 upbm affinity estimate (log intensity, higher = more binding, comparable within an allelic series)
HOXA2 [3]
  binding signal: 10.7 upbm affinity estimate (log intensity, higher = more binding, comparable within an allelic series)
HOXA2 [4]
  binding signal: 9.96 upbm affinity estimate (log intensity, higher = more binding, comparable within an allelic series)

## GCTCATTA
HOXA2 [1]
  binding signal: 12.7 upbm affinity estimate (log intensity, higher = more binding, comparable within an allelic series)
HOXA2 [2]
  binding signal: 13.2 upbm affinity estimate (log intensity, higher = more binding, comparable within an allelic series)
VAX1 [5]
  binding signal: 13.1 upbm affinity estimate (log intensity, higher = more binding, comparable within an allelic series)
VAX1 [6]
  binding signal: 12.8 upbm affinity estimate (log intensity, higher = more binding, comparable within an allelic series)
HOXA2 [3]
  binding signal: 10.5 upbm affinity estimate (log intensity, higher = more binding, comparable within an allelic series)
HOXA2 [4]
  binding signal: 12.5 upbm affinity estimate (log intensity, higher = more binding, comparable within an allelic series)
VAX1 [7]
  binding signal: 12.7 upbm affinity estimate (log intensity, higher = more binding, comparable within an allelic series)

## ACTAATGC
HOXA2 [1]
  binding signal: 10.2 upbm affinity estimate (log intensity, higher = more binding, comparable within an allelic series)
HOXA2 [2]
  binding signal: 12.2 upbm affinity estimate (log intensity, higher = more binding, comparable within an allelic series)
HOXA2 [3]
  binding signal: 10.7 upbm affinity estimate (log intensity, higher = more binding, comparable within an allelic series)
CRX
  binding signal: 10.1 upbm affinity estimate (log intensity, higher = more binding, comparable within an allelic series)
HOXA2 [4]
  binding signal: 10.5 upbm affinity estimate (log intensity, higher = more binding, comparable within an allelic series)

## ACCTCGCC
HOXA2 [1]
  binding signal: 7.06 upbm affinity estimate (log intensity, higher = more binding, comparable within an allelic series)
HOXA2 [2]
  binding signal: 10.2 upbm affinity estimate (log intensity, higher = more binding, comparable within an allelic series)
HOXA2 [3]
  binding signal: 10.4 upbm affinity estimate (log intensity, higher = more binding, comparable within an allelic series)
HOXA2 [4]
  binding signal: 6.93 upbm affinity estimate (log intensity, higher = more binding, comparable within an allelic series)

## CGAGAGGC
HOXA2 [1]
  binding signal: 7.16 upbm affinity estimate (log intensity, higher = more binding, comparable within an allelic series)
HOXA2 [2]
  binding signal: 10.3 upbm affinity estimate (log intensity, higher = more binding, comparable within an allelic series)
HOXA2 [3]
  binding signal: 10.4 upbm affinity estimate (log intensity, higher = more binding, comparable within an allelic series)
HOXA2 [4]
  binding signal: 7.01 upbm affinity estimate (log intensity, higher = more binding, comparable within an allelic series)

## GGAGGCGA
HOXA2 [1]
  binding signal: 7.15 upbm affinity estimate (log intensity, higher = more binding, comparable within an allelic series)
HOXA2 [2]
  binding signal: 10.6 upbm affinity estimate (log intensity, higher = more binding, comparable within an allelic series)
HOXA2 [3]
  binding signal: 10.4 upbm affinity estimate (log intensity, higher = more binding, comparable within an allelic series)
HOXA2 [4]
  binding signal: 7.38 upbm affinity estimate (log intensity, higher = more binding, comparable within an allelic series)

## TACTTTAA
HOXA2 [1]
  binding signal: 9.67 upbm affinity estimate (log intensity, higher = more binding, comparable within an allelic series)
HOXA2 [2]
  binding signal: 11.6 upbm affinity estimate (log intensity, higher = more binding, comparable within an allelic series)
HOXA2 [3]
  binding signal: 10.8 upbm affinity estimate (log intensity, higher = more binding, comparable within an allelic series)
HOXA2 [4]
  binding signal: 9.6 upbm affinity estimate (log intensity, higher = more binding, comparable within an allelic series)

## CTGATTAA
HOXA2 [1]
  binding signal: 11.9 upbm affinity estimate (log intensity, higher = more binding, comparable within an allelic series)
HOXA2 [2]
  binding signal: 12.9 upbm affinity estimate (log intensity, higher = more binding, comparable within an allelic series)
ALX1
  binding signal: 11.1 upbm affinity estimate (log intensity, higher = more binding, comparable within an allelic series)
HOXA2 [3]
  binding signal: 10.8 upbm affinity estimate (log intensity, higher = more binding, comparable within an allelic series)
HOXA2 [4]
  binding signal: 11.5 upbm affinity estimate (log intensity, higher = more binding, comparable within an allelic series)

## AATTGCTC
HOXA2 [1]
  binding signal: 10.4 upbm affinity estimate (log intensity, higher = more binding, comparable within an allelic series)
HOXA2 [2]
  binding signal: 12 upbm affinity estimate (log intensity, higher = more binding, comparable within an allelic series)
HOXA2 [3]
  binding signal: 10.6 upbm affinity estimate (log intensity, higher = more binding, comparable within an allelic series)
HOXA2 [4]
  binding signal: 10.2 upbm affinity estimate (log intensity, higher = more binding, comparable within an allelic series)
